Results reported in PubChem BioAssay (Tox21).
Unmarked numbers belong to inactive results. Inconclusive results are not listed. Activity calls are given as the source filed them. Unless noted, calls come from the whole dose curve; as a rule, active = well fitted curve in the direction sought with a large enough effect in the repeat runs; inconclusive = weak or mixed curves; inactive = flat fitted curve, though single readings scatter.

Tested on: not listed separately
Test: qHTS assay to test for compound auto fluorescence at 535 nm (green) in HepG2 cell free culture (AID 720686)
Settings: Cell-free medium, green autofluorescence 485/535 nm; series mostly up to 91.3 µM; fluorescence, % of fluorescein control: at the top concentration
% is set by controls: 0 for no effect and ±100 for the full control effect.

| SMILES | fluorescence, % of fluorescein control |
| --- | --- |
| CCCCC/C=C/CC(=O)OC | 0.0429% |
| C=CCOc1cc(Cl)ccc1C(=O)NCCN(CC)CC | 0.0938% [at 46 µM] |
| CCCCCC1Nc2cc(C(F)(F)F)c(S(N)(=O)=O)cc2S(=O)(=O)N1 (stereo unspecified) | -0.114% [at 46 µM] |
| C[Si]1(C)N[Si](C)(C)N[Si](C)(C)N1 | 0.0852% |
| Cc1oc(=O)oc1CN1CCN(c2cc3c(cc2F)c(=O)c(C(=O)O)c2n3C(C)S2)CC1 (stereo unspecified) | -0.128% [at 46 µM] |
| CCc1nccnc1C | 0.0513% |
| Cc1ccccc1C(=O)N1CC/C(=N\OS(=O)(=O)O)c2ccc(Cl)cc21 | -0.0731% [at 46 µM] |
| COc1cc2c(Nc3ccc(Br)cc3F)ncnc2cc1OCC1CCN(C)CC1 | 0.0358% [at 46 µM] |
| CO/N=C(/C(=O)N[C@@H]1C(=O)N2C(C(=O)O)=C(Cn3nnc(C)n3)CS[C@H]12)c1csc(N)n1 | -0.0758% [at 46 µM] |
| Cc1nc(C)nc(N2C[C@@H](C)N(c3ccnc([C@@H](C)O)n3)[C@@H](C)C2)n1 | 0.0627% [at 46 µM] |
| CC(=O)N(CC(O)CO)c1c(I)c(C(=O)NCC(O)CO)c(I)c(C(=O)NCC(O)CO)c1I (stereo unspecified) | 0.157% [at 46 µM] |
| O=C(COCCOCCOCC(=O)Nc1c(I)cc(I)c(C(=O)O)c1I)Nc1c(I)cc(I)c(C(=O)O)c1I | -0.0852% [at 46 µM] |
| C[C@@H]1C[C@H]2[C@@H]3C[C@H](F)C4=CC(=O)C=C[C@]4(C)[C@@]3(F)[C@@H](O)C[C@]2(C)[C@@]1(O)C(=O)CO | 0.0581% [at 18.6 µM] |
| C=C[Si](C)(C)O[Si](C)(C)C=C | -0.17% |

Tested on: not listed separately
Test: qHTS assay to test for compound auto fluorescence at 460 nm (blue) in HepG2 cells (AID 720687)
Settings: autofluorescence 405/460 nm, 1 h; series mostly up to 91.3 µM; fluorescence, % of fluorescent control: at the top concentration
How it was run: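 Blue-channel autofluorescence (Ex/Em 405/460 nm, triamterene-equivalent) was measured after 1 hr compound exposure at 37 C, 5% CO2. Cells were HepG2, plated overnight at 37 C in MEM plus 10% FBS.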

| SMILES | fluorescence, % of fluorescent control |
| --- | --- |
| NS(=O)(=O)c1cc2c(cc1Cl)NC(C(Cl)Cl)NS2(=O)=O (stereo unspecified) | -0.0034% [at 18.6 µM] |
| SCCSCCS | -0.131% |
| Cc1cc(C)cc([N+](=O)[O-])c1 | 0.0616% [at 95.7 µM] |
| CCCCOC(=O)C(C)OC(=O)CCC (stereo unspecified) | 0.153% |
| CC1=NN(c2ccc(S(=O)(=O)O)cc2)C(=O)C1N=Nc1ccccc1 (stereo unspecified) | -0.515% |
| O=C(O)c1ccccc1C(=O)Nc1ccc(S(=O)(=O)Nc2nccs2)cc1 | 0.239% [at 46 µM] |
| FC(F)(F)/C(=N\OCC1OCCO1)c1ccc(Cl)cc1 | 0.125% |
| CCOC(=O)CC#N | 0.168% |
| CCCOC(=O)CCCCC(=O)OCCC | 0.215% |
| C[C@H]1O[C@H](O[C@H]2[C@H](O)[C@@H](O)[C@@H](O[C@H]3[C@H](O)[C@@H](O)[C@H](O)O[C@@H]3CO)O[C@@H]2CO)[C@H](O)[C@@H](O)[C@@H]1N[C@H]1C=C(CO)[C@@H](O)[C@H](O)[C@H]1O | -0.0687% [at 46 µM] |
| O=S(=O)(O)CCO | 0.137% [at 95.7 µM] |
| CCCCC(CC)C(=O)OC(C)C (stereo unspecified) | 0.0302% |
| CCC(=O)c1ccc(O)cc1 | -0.0038% [at 46 µM] |
| CCCCCCCCC(=O)OCC | -0.0423% |
| COc1cc2c3cc1Oc1cc(ccc1O)C[C@@H]1c4c(cc(OC)c(O)c4Oc4ccc(cc4)C[C@@H]3N(C)CC2)CC[N+]1(C)C | 0.0547% [at 46 µM] |
| C=CCOc1cc(Cl)ccc1C(=O)NCCN(CC)CC | -0.0063% [at 46 µM] |
| CCCCCC1Nc2cc(C(F)(F)F)c(S(N)(=O)=O)cc2S(=O)(=O)N1 (stereo unspecified) | -0.0167% [at 46 µM] |
| C[Si]1(C)N[Si](C)(C)N[Si](C)(C)N1 | -0.0272% |
| Cc1oc(=O)oc1CN1CCN(c2cc3c(cc2F)c(=O)c(C(=O)O)c2n3C(C)S2)CC1 (stereo unspecified) | -0.124% [at 46 µM] |
| CCc1nccnc1C | 0.146% |
| COc1cc2c(Nc3ccc(Br)cc3F)ncnc2cc1OCC1CCN(C)CC1 | 0.314% [at 46 µM] |
| CO/N=C(/C(=O)N[C@@H]1C(=O)N2C(C(=O)O)=C(Cn3nnc(C)n3)CS[C@H]12)c1csc(N)n1 | -0.0418% [at 46 µM] |
| Cc1nc(C)nc(N2C[C@@H](C)N(c3ccnc([C@@H](C)O)n3)[C@@H](C)C2)n1 | 0.037% [at 46 µM] |
| CC(=O)N(CC(O)CO)c1c(I)c(C(=O)NCC(O)CO)c(I)c(C(=O)NCC(O)CO)c1I (stereo unspecified) | -0.0149% [at 46 µM] |
| C[C@@H]1C[C@H]2[C@@H]3C[C@H](F)C4=CC(=O)C=C[C@]4(C)[C@@]3(F)[C@@H](O)C[C@]2(C)[C@@]1(O)C(=O)CO | -0.0249% [at 18.6 µM] |
| C=C[Si](C)(C)O[Si](C)(C)C=C | -0.0889% |

Target: Glucocorticoid receptor (Homo sapiens) (UniProt P04150)
Sequence (P04150 whole entry, looked up): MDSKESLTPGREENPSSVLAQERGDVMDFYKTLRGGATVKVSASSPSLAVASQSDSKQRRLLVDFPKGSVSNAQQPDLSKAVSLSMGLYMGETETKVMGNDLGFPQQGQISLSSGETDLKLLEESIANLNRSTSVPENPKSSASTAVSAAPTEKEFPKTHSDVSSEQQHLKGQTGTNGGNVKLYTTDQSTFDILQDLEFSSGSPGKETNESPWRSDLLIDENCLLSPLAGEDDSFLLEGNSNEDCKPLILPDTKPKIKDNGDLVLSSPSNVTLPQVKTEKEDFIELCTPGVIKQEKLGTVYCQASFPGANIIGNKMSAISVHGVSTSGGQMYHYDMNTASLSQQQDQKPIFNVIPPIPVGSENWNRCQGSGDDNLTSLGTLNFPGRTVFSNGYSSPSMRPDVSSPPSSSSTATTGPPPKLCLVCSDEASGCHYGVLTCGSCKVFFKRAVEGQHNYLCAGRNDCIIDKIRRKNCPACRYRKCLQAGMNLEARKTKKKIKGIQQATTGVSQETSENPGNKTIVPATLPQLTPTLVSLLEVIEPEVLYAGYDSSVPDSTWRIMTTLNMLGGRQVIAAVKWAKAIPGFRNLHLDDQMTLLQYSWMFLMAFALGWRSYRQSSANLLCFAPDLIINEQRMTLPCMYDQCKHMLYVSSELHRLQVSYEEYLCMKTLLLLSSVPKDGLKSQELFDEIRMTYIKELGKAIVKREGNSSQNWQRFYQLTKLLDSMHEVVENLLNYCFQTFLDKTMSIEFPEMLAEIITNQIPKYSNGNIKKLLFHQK
Test: qHTS assay to identify small molecule agonists of the glucocorticoid receptor (GR) signaling pathway (AID 720691; active = well fitted activation curve with a large enough effect in the signal ratio in the repeat runs, not every such curve was filed as active; the % refers to the signal ratio)
Settings: GR-bla HeLa, beta-lactamase reporter ratio, 18 h; series mostly up to 62.4 µM; activation: at the top concentration
How it was run: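 Steps: seed GR-bla HeLa cells, incubate 4 h at 37 C/5% CO2; pin-transfer DMSO-dissolved compounds; incubate 18 h at 37 C; add LiveBLAzer B/G FRET substrate; after 2 h at room temperature, measure fluorescence.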

| SMILES | activation | Potency |
| --- | --- | --- |
| CC(C)COC(=O)COc1ccc(Cl)cc1Cl | -2.8% |  |
| O=c1[nH]c(=O)c2[nH]c(=O)[nH]c2[nH]1 |  | inactive |
| SCCSCCS | 5.6% |  |
| Cc1cc(C)cc([N+](=O)[O-])c1 | 3.77% [at 79.2 µM] |  |
| CCCCOC(=O)C(C)OC(=O)CCC (stereo unspecified) | -1.6% |  |
| CC1=NN(c2ccc(S(=O)(=O)O)cc2)C(=O)C1N=Nc1ccccc1 (stereo unspecified) | -0.155% |  |
| O=C(O)c1ccccc1C(=O)Nc1ccc(S(=O)(=O)Nc2nccs2)cc1 | 0.461% |  |
| FC(F)(F)/C(=N\OCC1OCCO1)c1ccc(Cl)cc1 | -1.82% |  |
| Nc1ccc(/C=C/c2ccc(N)cc2S(=O)(=O)O)c(S(=O)(=O)O)c1 | 1.06% |  |
| CCOC(=O)CC#N | 1.89% |  |
| COc1cc(C=O)ccc1OC(=O)C(C)C | -0.572% |  |
| CCCOC(=O)CCCCC(=O)OCCC | 0.0529% |  |
| O=S(=O)(O)CCO | 1.5% [at 79.2 µM] |  |
| CCCCC(CC)C(=O)OC(C)C (stereo unspecified) | 3.76% |  |
| CCC(=O)c1ccc(O)cc1 | -1.51% |  |
| CCCCCCCCC(=O)OCC | -0.585% |  |
| CCCCC/C=C/CC(=O)OC | -2.04% |  |
| C=CCOc1cc(Cl)ccc1C(=O)NCCN(CC)CC | -0.563% |  |
| CCCCCC1Nc2cc(C(F)(F)F)c(S(N)(=O)=O)cc2S(=O)(=O)N1 (stereo unspecified) | -1.97% |  |
| CCc1nccnc1C | 4.74% |  |
| Cc1ccccc1C(=O)N1CC/C(=N\OS(=O)(=O)O)c2ccc(Cl)cc21 | -7.37% |  |
| COc1cc2c(Nc3ccc(Br)cc3F)ncnc2cc1OCC1CCN(C)CC1 | -1.66% |  |
| CO/N=C(/C(=O)N[C@@H]1C(=O)N2C(C(=O)O)=C(Cn3nnc(C)n3)CS[C@H]12)c1csc(N)n1 | -0.722% |  |
| Cc1nc(C)nc(N2C[C@@H](C)N(c3ccnc([C@@H](C)O)n3)[C@@H](C)C2)n1 | 2.32% |  |
| O=C(COCCOCCOCC(=O)Nc1c(I)cc(I)c(C(=O)O)c1I)Nc1c(I)cc(I)c(C(=O)O)c1I | -0.214% |  |
| C=C[Si](C)(C)O[Si](C)(C)C=C | 0.239% |  |
